40 compounds from PubChem BioAssay (Tox21) can be followed below.

Records with an inconclusive call do not appear. The source made the active and inactive calls. The call rests on the fitted dose curve.

The assay is described as follows: qHTS assay for small molecule agonists of the p53 signaling pathway - cell viability (AID 651633).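 Further: p53RE-bla HCT reporter cells with a stable beta-lactamase p53 reporter; nearly all actives have a fitted effect of over 30% in size.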 To be noted: p53RE-bla HCT-116 viability, ATP luminescence, 16 h; series mostly up to 83.3 µM. An excerpt: National Center for Advancing Translational Sciences [NCATS]
NIH Chemical Genomics Center [NCGC]
U.S. Environmental Protection Agency [EPA]
National Institutes of Environmental Health Sciences [NIEHS]
National Toxicology Program [NTP]
U.S. Food and Drug Administration [FDA]
p53, a tumor suppressor protein, is activated following cellular insult, including DNA damage and other cellular stresses. The activation of p53 regulates cell fate by inducing DNA repair, cell cycle arrest, apoptosis, or cellular senescence. The activation of p53, therefore, is a good indicator of DNA damage and other cellular stresses. […] The activation of the reporter gene under culture conditions can be detected by fluorescence intensity. This cell line was used to screen the Tox21 compound library in a 1536-well plate format and to identify agonists that activate the p53 signaling pathway.
Tox21 Assay Protocol Summary:
The p53RE-bla cells were dispensed at 4,000 cells/5 ul/well in 1536-well black wall/clear bottom plates using a Multidrop dispenser. After the assay plates were incubated at a 37 C/5% CO2 incubator for 5 hours, 23 nL of compounds dissolved in DMSO, positive controls or DMSO only was transferred to the assay plate by a pin tool. The plates were incubated at 37 C for 16 hours. After 1 uL of LiveBLAzerTM B/G FRET substrate was added using a Flying Reagent Dispenser, the plates were incubated at room temperature for 2 hours, and fluorescence intensity was measured by an Envision plate reader.
For cell viability readout that measures cytotoxicity, 4 ul/well of CellTiter-Glo reagent was added into the assay plates using a Flying Reagent Dispenser. After 30 min incubation at room temperature, the luminescence intensity in the plates was measured using a ViewLux plate reader.
Take `CC(C)(C)NC[C@H](O)COc1cccc2c1CCCC2=O`: the outcome was inactive.
The value for `CCCCCCCCCCCCCCC(=O)NC(CO)CCCCCCCCCCCCCC` (stereo not given) was “inactive”; that for `CSc1cnccn1` was “inactive”; that for `C=C(C)C1CC=C(C)C(=O)C1` (stereo not given) was “inactive”.
The value for `O=C(Cl)c1ccccc1[N+](=O)[O-]` was “inactive”.
As for `Cn1c(=O)c2c(ncn2CCO)n(C)c1=O`, the entry is “inactive”; as for `Cc1ccc(N)cc1S(=O)(=O)O`, “inactive”; as for `O=Cc1cc2ccccc2o1`, “inactive”.
With `CC1(C)Oc2ccc(C#N)cc2[C@@H](N2CCCC2=O)[C@@H]1O`, the compound was classed as inactive.
The value for `O=C1CCC(=O)N1Cl` was “inactive”; that for `CCCCCc1cccc(=O)o1` was “inactive”; that for `CN(C)C(C)(C)CO` was “inactive”.
As for `C=CCOC(=O)CCCCCC`, the entry is “inactive”.
For `CO/N=C(/C(=O)N[C@@H]1C(=O)N2C(C(=O)[O-])=C(C[n+]3ccn4ncccc43)CS[C@H]12)c1nsc(N)n1`, the call was inactive.
As to `CCC(C)OC(C)CC` (stereo not given), the outcome was inactive.
As for `COC(C)(OC)OC`, the entry is “inactive”; as for `O=C(O)c1cc2ccccc2nc1C(=O)O`, “inactive”.
The value for `COc1ccc(CCO)cc1` was “inactive”; that for `CN(C)CCCCl` was “inactive”.
As for `O=C[O][Al]([O]C=O)[O]C=O`, the entry is “inactive”.
As for `C#CCN[C@@H]1CCc2ccccc21`, the outcome was inactive.
The value for `c1ccc2c(CC3=NCCN3)cccc2c1` was “inactive”; that for `CC(O)COC(C)(C)C` (stereo not given) was “inactive”; that for `Cc1cc(C)c(C(=O)O)c(C)c1` was “inactive”.
As for `O=Cc1ccccc1Cl`, the entry is “inactive”; as for `CCCCCC(C)O` (stereo not given), “inactive”; as for `C=CC(=O)CCCCC`, “inactive”.
Consider `Cc1c(C(=O)c2c[nH]n(C)c2=O)ccc(S(C)(=O)=O)c1C1=NOCC1`, for which the outcome was inactive.
The value for `C=C(C)[C@@H]1CC=C(C)C(=O)C1` was “inactive”.
As for `COc1nc(N)nc2nc[nH]c12`, the entry is “inactive”; as for `CCC(C)C(=O)OCCc1ccccc1` (stereo not given), “inactive”.
The value for `C=CCN1C[C@H](C(=O)N(CCCN(C)C)C(=O)NCC)C[C@@H]2c3cccc4[nH]cc(c34)C[C@H]21` was “inactive”; that for `CCCCOC(=O)[C@H](C)O` was “inactive”; that for `N[C@@H](Cc1ccc(O)cc1)C(=O)O` was “inactive”.
For the compound `O=C(O)CCCCCC(=O)O`, the outcome was inactive.
Consider `OCCN1CCOCC1`, for which the call was inactive.
As for `Nc1nnnn1-c1ccccc1`, the entry is “inactive”; as for `CC(C)c1ccc(C=O)cc1`, “inactive”.
As for `C[Si]1(C)O[Si](C)(C)O[Si](C)(C)O[Si](C)(C)O[Si](C)(C)O1`, the entry is “inactive”; as for `CC(=O)C1C(=O)C=C(C)OC1=O` (stereo not given), “inactive”.
